High-throughput results from PubChem BioAssay.
Imprint erasure = genomic imprint erasure induction; mouse ES Peg3-LacZ reporter, beta-gal luminescence, 40 h; Potency, µM (top dose mostly 60.7 µM), inactives show top-dose activity change, positive = activation, most hits filed as activators; actives 0.02% (n = 110,000); AID 1948
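Each well holds 300 Peg3LacZ-Neo (maternal) female ES cells incubated 40 h at 37C, 5% CO2. LacZ is measured by BetaGlo luminescence, with AC50 and maximum efficacy derived from dose-response curves.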
p53ts 39C kill = p53ts cell cytotoxicity, nonpermissive temperature; H1299-p53A138V viability at 39C, ATP luminescence, 24 h; Potency, µM (doses to about 46.1 µM), inactives show at the highest dose activity change, negative = cell killing, hits mostly cytotoxic; actives 1.5% (n = 130,000); note: % is set by controls: 0 for no effect and ±100 for the full control effect; nearly all actives have a fitted effect of over 55% in size
p53ts 32C tox = cytotoxicity in p53ts cells at permissive temperature; Potency, µM (titrated, usually from 46.1 µM), for inactives: at the highest dose activity change, negative = cytotoxicity, most hits filed as cytotoxic; AID 924; H1299-p53A138V at 32C, ATP luminescence viability, 24 h; actives 0.93% (n = 130,000);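 note: 0% = DMSO and -100% = full killing by reference compound; nearly all actives have a fitted effect of over 55% in size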
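ATP-content luminescence (ATPlite) read-out after 24 h compound exposure at 32C in H1299-p53A138V cells (600/well). Tested up to 46 uM. Normalized to DMSO (0%) and 100 uM tamoxifen (100% killing); Hill-fit AC50.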
IkB signaling = inhibitors of IkB signaling in ABC-DLBCL cells; ABC-DLBCL IkBa-CBG/CBR dual luciferase ratio, 4 h; response scale: scaled: untreated 0%, proteasome inhibitor 100%; Potency, µM (titrated, usually from 57.1 µM), without a hit: at the top dose IkBa stabilization activation; actives 0.04% (n = 110,000); AID 445; active = well fitted curve in the direction sought with a large enough effect in the signal ratio, not every such curve was filed as active; inconclusive = small, poorly fitted or top-dose-only effect, or a change in a side signal; the % refers to the signal ratio;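 note: the direction sought is a rising ratio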
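Curves were fitted separately to fusion (green), unfused (red) and ratio luminescence, then classed by r2, magnitude and activity. Cells: OCI-Ly3, 4 h compound plus doxycycline at 37C; 10 uM MG-132 defined full response.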
The depositor's hits bear a star; ? = inconclusive; . = no result shown; [ ] = another dose, or the depositor's remark. An excerpt weighted towards active compounds, which were near 1.8% of everything screened. Unless noted, calls come from the whole dose curve; as a rule, active = well fitted curve in the direction sought with a large enough effect; inconclusive = small, poorly fitted or top-dose-only effect, or another doubt; inactive = no such curve, though single readings can be large; an effect the other way counts as inactive or inconclusive. Potency is the fitted concentration of half-maximal effect.

SMILES | Imprint erasure | p53ts 39C kill | p53ts 32C tox | IkB signaling
CC(=O)Oc1ccc2c(c1C(C)C)CCC1C(C)(C)CCC[C@@]21C (stereo not given in full) | -20% | 13µM* | ? | .
CCCC(=O)N1CCN(c2ccc(NC(=O)c3cc4ccccc4o3)cc2Cl)CC1 | -26% | 16µM* | ? | ?
COc1ccccc1N1CCN(c2c3c(nc4nncn24)CCC3)CC1 | -7%[10.9 µM] | -2% | 2% | 1%
O=S(=O)(Nc1cccc(-c2ccc(N3CCCCC3)nn2)c1)c1ccc(Cl)s1 | -16%[10.9 µM] | 5µM* | 10µM* | ?
CCC(=O)N1CCN(c2ccc(NC(=O)c3cc4ccccc4o3)cc2Cl)CC1 | -14% | ? | ? | ?
Cc1ccc(CNC(=O)c2nc(SCc3ccccc3C)ncc2Cl)cc1 | -10%[10.9 µM] | -8% | -3% | ?
Cc1nn(C(C)C(=O)N2CCCCC2)c(=O)c2c1sc1ccccc12 (stereo not given) | . | 2% | 5% | .
Cc1ccc(Nc2cc(C)nc3nc(Cc4ccc(Cl)cc4)nn23)cc1 | -13%[10.9 µM] | -14% | 71% | ?
COc1ccc(CCN2CCC(CNC(=O)c3cnn(-c4ccccc4)c3C3CCN(C(=O)OC(C)(C)C)CC3)CC2)cc1 | -10%[10.9 µM] | 13µM* | -9% | ?
O=C(OCC1CO1)C1CCCCC1C(=O)OCC1CO1 (stereo not given) | 0% | 32µM* | 3%[1.84 µM] | 3%
COc1ccc(-c2coc3cc(O)cc(O)c3c2=O)cc1 | -59% | ? | ? | -2%[11.4 µM]
CC(C)C[C@@H](NC(=O)[C@@H](O)[C@H](N)Cc1ccccc1)C(=O)O | -10% | . | . | .
COc1cccc(/C=C/C(=O)Nc2ccc3nc(N4CCN(C)CC4)cc(C)c3c2)c1OC | 2%[10.9 µM] | 13µM* | ? | ?
CCCN(CCC)CCCNC(=O)c1cc2c(-c3ccc(Cl)cc3)nn(C)c2s1 | 2%[10.9 µM] | 13µM* | -10% | ?
Nc1cc(C(=O)O)c(O)c(S(=O)(=O)O)c1 | -3% | 12% | 7%[1.84 µM] | 2%
O=S(=O)(Nc1cccc(-c2ccc(N3CCCCC3)nn2)c1)c1cccs1 | -12%[10.9 µM] | 6.3µM* | 10µM* | 1%
CCOc1ccccc1NC(=O)c1cc2ccc3cccnc3c2[nH]1 | 11%[10.9 µM] | ? | -13% | 3%
Cc1cc(Br)cc2c1N(Cc1ccccc1OC(C)C)C(=O)C2=O | -10%[10.9 µM] | ? | ? | ?
COc1ccc(NC(=O)CCCS(=O)(=O)c2nc(-c3ccc(OC)c(OC)c3)cc(C(F)(F)F)n2)cc1OC | -34%[10.9 µM] | 2.5µM* | ? | ?
CCOc1ccccc1N1CC(c2nc3ccccc3n2CCCOc2ccc(OC)cc2)CC1=O (stereo not given) | -6%[10.9 µM] | ? | ? | ?
CCOC(=O)c1cccc(NC(=O)CC2C(=O)N(c3ccc(OC)cc3)C(=O)N2C2CCCC2)c1 (stereo not given) | 16%[10.9 µM] | -17% | 13% | 1%
COc1ccccc1-c1cc(C(F)(F)F)nc(S(=O)(=O)CCCC(=O)Nc2cc(OC)c(OC)c(OC)c2)n1 | -39%[10.9 µM] | 5µM* | 6.3µM* | -7%
CCC(C)NC(=O)c1cc2c(Cl)nc3ccc(C)cc3c2s1 (stereo not given) | -5%[10.9 µM] | 27% | 3% | 0%
Cc1ccc(CS(=O)(=O)c2ncc(Cl)c(C(=O)Nc3nnc(C(C)C)s3)n2)cc1 | -31%[10.9 µM] | 5µM* | 13µM* | 0%
Cc1ccc(S(=O)(=O)c2nc(-c3ccc(F)cc3)oc2N2CCN(c3ccccc3)CC2)cc1 | -4%[10.9 µM] | 14% | 12% | 0%
SMILES | Imprint erasure | p53ts 39C kill | p53ts 32C tox | IkB signaling
COc1ccc(C(C)=O)cc1COC(=O)c1cnc(C)cn1 | 16µM* | 3% | 3% | -3%
Cc1cc(C)cc(NC(=O)c2oc3ccc4c(c3c2C)C(=O)CC(C)(C)O4)c1 | -32%[10.9 µM] | ? | ? | ?
c1ccc(-c2csc(-c3nc4ccccc4[nH]3)n2)cc1 | -36% | 16µM* | 7.9µM* | .
Cc1cc(N2CCCCC2)n2ncc(-c3ccccc3)c2n1 | -25% | ? | 13µM* | 4%
Cc1ccc(S(=O)(=O)N(CC(=O)N2CCc3ccccc3C2)c2ccc(C)c(C)c2)cc1 | -13%[10.9 µM] | 39% | 22% | ?
O=C(c1cc(-c2ccc3c(c2)OCO3)on1)N1CCOCC1 | -85% | 7.9µM* | 7.9µM* | ?
O=C(c1ccncc1)N1CCN(C(=O)c2cccc3ccccc23)CC1 | -3% | 8% | -5% | -1%
COc1ccc(-c2ccc3c(n2)CCCN3C[C@H](O)CN2CCCc3nc(C)c(C)cc32)cc1 | . | 11%[9.22 µM] | -4%[9.22 µM] | .
CC(=O)O[C@H]1CC[C@@]2(C)[C@@H](CC[C@@]3(C)[C@H]2C(=O)C=C2[C@H]4C[C@](C)(C(=O)OCCN5CCCCC5)CC[C@]4(C)CC[C@@]23C)C1(C)C | . | . | . | 2%[11.4 µM]
CC(C)(C)OC(=O)N1CCC(c2c(C(=O)NCCN3CCC(Cc4ccccc4)CC3)cnn2-c2ccccc2)CC1 | -15%[10.9 µM] | 32µM* | ? | -7%
CC1CCCCN1c1nc(-c2ccc(C(C)(C)C)cc2)nc2ccccc12 (stereo not given) | -7%[10.9 µM] | 10µM* | 10µM* | 8%
COc1ccc(CNCCC(c2ccc3c(c2)OCO3)c2ccccc2OC)cc1 (stereo not given) | -22%[10.9 µM] | 16µM* | ? | ?
Cc1cccc(CS(=O)(=O)c2ncc(Cl)c(C(=O)Nc3nnc(C(C)C)s3)n2)c1 | -23%[10.9 µM] | 5µM* | 16µM* | 4%
O=C(NCCc1ccccc1)c1ccc2c(c1)nc1n2CCOC1 | -25%[10.9 µM] | 10µM* | 13µM* | -3%
COc1ccc(-n2nc(C(=O)NCC(=O)N3CCN(c4ccccn4)CC3)c3ccccc3c2=O)cc1 | -9% | 13µM* | 13µM* | 0%
CN(Cc1cccc2ccccc12)Cc1cccc2ccccc12 | -15%[10.9 µM] | 16%[9.22 µM] | 0%[9.22 µM] | 2%[11.4 µM]
COc1ccc(OC)c(S(=O)(=O)n2ccnc2)c1 | -5% | 6% | 4% | -2%
O=c1cnc2cncnc2n1Cc1ccccc1Cl | -25% | -15% | -3% | ?
FC(F)(F)c1cccc(Nc2nc3nonc3nc2Nc2ccc(Cl)cc2)c1 | -26%[10.9 µM] | 16µM* | ? | ?
Cc1nc(CSc2nnc(C)s2)cs1 | -16% | -2% | 22% | -2%
O=C(Cc1ccc(F)cc1)NCCc1csc(-c2ccc(C(F)(F)F)cc2)n1 | 12%[10.9 µM] | 20µM* | 5% | -3%
O=C(/C=C\c1ccc(O)c(O)c1)O[C@H]1C[C@@](O)(C(=O)O)C[C@H](O)[C@@H]1O | . | . | . | -1%[11.4 µM]
O=C(O)c1ccc2nc(-c3cc4cccc(O)c4oc3=O)[nH]c2c1 | -96%[10.9 µM] | ? | 10µM* | ?
COc1ccc(NC(=O)CCS(=O)(=O)c2nc(-c3ccc4c(c3)OCO4)cc(C(F)(F)F)n2)cc1 | -8%[10.9 µM] | -114% | ? | ?
COc1ccccc1-c1nc(-c2ccccn2)no1 | -94% | 5µM* | 4µM* | ?
COc1ccc(-c2cc(C(F)(F)F)nc(S(=O)(=O)CCCC(=O)Nc3ccccc3C(F)(F)F)n2)cc1OC | -29%[10.9 µM] | 5µM* | ? | ?
COc1ccc(OC(=O)c2cc(-c3ccc4c(c3)OCCO4)on2)cc1 | -21%[10.9 µM] | 13µM* | 13µM* | 1%
Cc1ccc(CSc2nc3c(c(=O)[nH]2)C(c2cccc(F)c2F)CC(=O)N3)cc1 (stereo not given) | -14%[10.9 µM] | -10% | ? | 0%
CC(C)(C(=O)O)c1ccc([C@@H](O)CCCN2CCC(C(O)(c3ccccc3)c3ccccc3)CC2)cc1 | . | . | . | -2%
Cc1ccc2cccnc2c1 | 3% | 6% | -18%[1.84 µM] | 2%
